This is part of a sample that, as a whole, favours compounds with a hit. Of some 79,000 tested, about 15% had one in any assay. The source made the active and inactive calls. Rule as the data show it: active = growth inhibition above about 70%; inactive = the rest.
What was measured:
[1] = NCI Yeast Anticancer Drug Screen. Data for the rad50 strain (AID 155);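 also: 0% = growth of vehicle-only cultures of the same strain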; conditions: S. cerevisiae rad50 strain growth inhibition; at 50.0 µM; active compounds read high
In short: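 Readout: growth inhibition relative to vehicle-treated cultures. Compound exposure was carried out in a genetically defined yeast strain deficient in DNA damage repair.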

[2] = NCI Yeast Anticancer Drug Screen. Data for the mec2-1 strain (AID 157); conditions: S. cerevisiae mec2-1 strain, at 50.0 µM, active compounds read high
In short: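 Strain: mec2-1 (DNA repair/cell cycle alteration). Compound exposure, then growth measured; inhibition expressed relative to vehicle.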

[3] = NCI Yeast Anticancer Drug Screen. Data for the sgs1 mgt1 strain (AID 161);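 also: 0% = growth of cultures given vehicle only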; conditions: S. cerevisiae sgs1 mgt1 strain, at 50.0 µM, active compounds read high
In short: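 Test agents were incubated with a DNA-repair-mutant yeast strain. Growth was then read and compared against vehicle-treated controls.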

[4] = NCI Yeast Anticancer Drug Screen. Data for the cln2 rad14 strain (AID 165);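 also: 0% = growth equal to vehicle treated cultures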; conditions: S. cerevisiae cln2 rad14 strain, at 50.0 µM, active compounds read high
In short: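 Compounds are applied to the cln2 rad14 yeast strain, and growth is then compared with that of vehicle-treated cultures to give inhibition.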

[5] = NCI Yeast Anticancer Drug Screen. Data for the bub3 strain (AID 167); conditions: S. cerevisiae bub3 mutant strain, at 50.0 µM, active compounds read high
In short: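 Readout: yeast growth inhibition, expressed relative to vehicle-only wells. The test organism is a mutant strain from a panel with lesions in DNA repair or checkpoint genes.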

[6] = NCI Yeast Anticancer Drug Screen. Data for the mlh1 rad18 strain (AID 175); conditions: S. cerevisiae mlh1 rad18 strain growth inhibition; at 50.0 µM; active compounds read high
In short: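 Read-out is yeast growth inhibition, calculated against vehicle-only controls. The compound was applied to a strain engineered with DNA damage repair alterations.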

Measured: growth inhibition

N#CCCn1c2ccccc2c2ccccc21
inactive: [1] -6.45% | [2] 27.5% | [3] 2.95% | [4] 26.5% | [5] -1.65% | [6] -0.5%

BrC1=C(c2ccccc2)SC(Br)=C(c2ccccc2)S1
inactive: [1] 1.55% | [2] 4.45% | [3] 1.2% | [4] 21.7% | [5] 5.45% | [6] 3.75%

Cc1ccc2c(c1)CC1(C2=O)[C@H](c2ccccc2)C2C(=O)c3ccc(C)cc3C2[C@H]1c1ccccc1 (stereo partly specified)
inactive: [1] -14.8% | [2] 13.5% | [3] -0.15% | [4] -11.1% | [5] 14.6% | [6] 9.5%

CN1CCC=C(C(C)(C)O)C1
inactive: [1] -3.55% | [2] -4.45% | [3] -15.7% | [4] 11.3% | [5] -0.6% | [6] 2.35%

O=C(Nc1cc(Cl)c(I)c(Cl)c1)C(F)(F)F
active: [1] 96.6% | [2] 97.4% | [3] 96.8% | [4] 97% | [5] 79.8% | [6] 97.5%

O=C1CC2CC1C1C(=O)OC(=O)C21 (stereo unspecified)
inactive: [1] -6.8% | [2] 5.95% | [3] -6.7% | [4] -1.6% | [5] -6.9% | [6] -8.6%

O=[N+]([O-])C1C2CCC(C2)C1c1ccccc1 (stereo unspecified)
inactive: [1] 9.55% | [2] -3.75% | [3] -0.55% | [4] -2.05% | [5] 14.9% | [6] -0.2%

CC1=CC(=O)C(=O)c2ccccc21
inactive: [1] -34.9% | [2] -9.65% | [3] -5.5% | [4] 10.4% | [5] -4.4% | [6] -4.9%

Cc1nc2ccc(Cl)cc2c(Cl)c1CCCl
inactive: [1] 12.1% | [2] 6.5% | [3] -19.9% | [4] -8.15% | [5] 31.5% | [6] 13.8%

O=C(O)C(=N\Nc1ccccc1)/C(=N\Nc1ccccc1)C(=O)O
inactive: [1] 30.7% | [2] -6.25% | [3] 33.9% | [4] 21.8% | [5] 24.2% | [6] 7.3%

CC(C)(C)C1=CC(=O)OC1(Cl)C(C)(C)C (stereo unspecified)
inactive: [1] -0.65% | [2] 6.8% | [3] -1.05% | [4] 8.8% | [5] 13.8% | [6] -9.05%

Nc1ccncc1CCc1ccccc1
inactive: [1] 5.5% | [2] -16.2% | [3] -2.05% | [4] 12.8% | [5] -18% | [6] 3.1%

N#CC1CNC(=S)N=C1c1ccccc1 (stereo unspecified)
inactive: [1] 11.5% | [2] 17.8% | [3] 17.9% | [4] -74.6% | [5] 0.9% | [6] 12.1%

CC(=O)N(c1ccccc1)c1cc(Cl)cc[n+]1[O-]
inactive: [1] 8.5% | [2] 3.5% | [3] 5.45% | [4] -3.7% | [5] 5.3% | [6] -2.05%

COC1=CC(O)(CC(N)=O)c2ccccc2C1=O (stereo unspecified)
inactive: [1] -5.3% | [2] -8.65% | [3] 10.6% | [4] -11.4% | [5] -23.9% | [6] 4.85%

CCC(C)C(C)(O)CC (stereo unspecified)
inactive: [1] -2.6% | [2] -28.9% | [3] -21.8% | [4] 4.1% | [5] -8.8% | [6] -4.8%

NC(CS)=NCCc1nc2ccccc2[nH]1
inactive: [1] 12.6% | [2] 9.95% | [3] -0.2% | [4] -2.85% | [5] 7.6% | [6] 4.3%

CO[C@H]1C[C@H]2[C@@H]3CCC4=CC(=O)CC[C@]4(C)[C@H]3CC[C@]2(C)[C@@]1(O)C(=O)CO
inactive: [1] -7.35% | [2] -9.25% | [3] -17% | [4] -14.9% | [5] -11.7% | [6] -27.6%

CCOC(=O)N1CCN(CCO)CC1
inactive: [1] -19.9% | [2] 2.65% | [3] 2.35% | [4] -34% | [5] 3.05% | [6] -8.25%

CC(=O)O[C@]12CCCCCCC1C1(O)C(O)CCC[C@H]12 (stereo partly specified)
inactive: [1] -23.6% | [2] -1.95% | [3] -53.2% | [4] -8.95% | [5] -22.2% | [6] -36.6%

O=S(=O)(O)c1cc(O)c2c(N=Nc3c(S(=O)(=O)O)cc4cc(S(=O)(=O)O)cc(N=Nc5c(S(=O)(=O)O)cc6cc(S(=O)(=O)O)cc(O)c6c5O)c4c3O)cc(S(=O)(=O)O)cc2c1
inactive: [1] -4.7% | [2] 26.6% | [3] 5.45% | [4] -14.8% | [5] -7.6% | [6] 8.5%

Oc1cccnc1I
inactive: [1] 24.4% | [2] 3.1% | [3] 18.5% | [4] 19.5% | [5] 18% | [6] 10.2%

CC(=O)Nc1ccc2c(c1)N(O)C(=O)C2(C)C
inactive: [1] 7.9% | [2] 6.3% | [3] 11.4% | [4] -36.1% | [5] 5.5% | [6] -0.6%

Cc1cc(C)n(/N=C/c2ccccc2[N+](=O)[O-])c(=O)c1C#N
inactive: [1] 4.65% | [2] 9.4% | [3] -2.75% | [4] -0.25% | [5] -2.35% | [6] -6.85%

Cc1c(N=Nc2cccc(F)c2)c(-c2ccccc2)nn1C(=S)S
inactive: [1] 20.2% | [2] 5.25% | [3] 11.7% | [4] 15.9% | [5] 26.8% | [6] 16.7%

CCCCCCC(=O)/C=C/c1cc(Cl)cc(Cl)c1OCOC
inactive: [1] 35% | [2] 26.1% | [3] 25.1% | [4] -4.4% | [5] 18.4% | [6] 5.6%

O=C(O)C(CCOc1ccccc1)CCOc1ccccc1
inactive: [1] 0.7% | [2] -15.2% | [3] 3.5% | [4] -10.4% | [5] -9.15% | [6] -26.3%

O=C(Nc1cccc2c1C(=O)c1cc(Cl)ccc1C2=O)c1ccccc1
inactive: [1] -2.7% | [2] 0.1% | [3] 4% | [4] -38.9% | [5] 5% | [6] -2.3%

N#CCCCCCCO
inactive: [1] 14.6% | [2] -20.6% | [3] 11.4% | [4] 15.4% | [5] 5.35% | [6] 17.5%

CCOC(=O)Nc1ccccc1F
inactive: [1] 4.4% | [2] -16.1% | [3] -3.95% | [4] -6.15% | [5] 4.75% | [6] 9%

Cc1ccc(/[N+]([O-])=N/N2C(=O)c3ccccc3C2=O)cc1
inactive: [1] -15.4% | [2] -18.6% | [3] -10.1% | [4] -23.5% | [5] -16.6% | [6] -2.9%

COc1ccc(/C(=N/NC(=O)NN)C(c2ccc(OC)cc2)C2(O)CNc3c(Cl)cc(Cl)cc32)cc1 (stereo unspecified)
inactive: [1] 1.75% | [2] 14.4% | [3] -9.15% | [4] -16.4% | [5] 16.4% | [6] 12.7%

O=NN(CCCl)C(=O)Oc1ccc2ccccc2c1
inactive: [1] 29.4% | [2] -9.35% | [3] 16.1% | [4] -24.8% | [5] 6.2% | [6] -0.5%

CC(=O)c1cc(C)c(O)c(C)c1
inactive: [1] -4.25% | [2] -8.8% | [3] 0.05% | [4] -4.05% | [5] -6.75% | [6] -5.55%

COc1ccc(C[N+](C)(C)N)cc1OC
inactive: [1] -13.8% | [2] -18.2% | [3] -21.9% | [4] -9.7% | [5] -40.5% | [6] -34.1%

CC(=O)OC1CC1(Br)Br (stereo unspecified)
inactive: [1] 6.3% | [2] -15.8% | [3] 18.6% | [4] -37.8% | [5] 6.5% | [6] 5.2%

Nc1ccc(Cl)cc1N=Cc1ccccc1[N+](=O)[O-]
inactive: [1] 35.5% | [2] 13.8% | [3] 49.5% | [4] -47.5% | [5] 17.6% | [6] 12.9%

CN(C)c1ccc(/C=C(\C#N)c2ccc(F)cc2F)cc1
inactive: [1] 0.4% | [2] -2.75% | [3] -3.4% | [4] -9.05% | [5] -5.25% | [6] -23.9%

COc1cccc2c1[C@@]1(C)C3C(=O)OC(C)(c4ccccc43)[C@@]1(C)C2=O (stereo partly specified)
inactive: [1] 39.4% | [2] 20.7% | [3] -7.45% | [4] 23.1% | [5] -4.1% | [6] 9.35%

COC1C(C(=O)O)=CC=CC1OC(C)=O (stereo unspecified)
inactive: [1] 10.6% | [2] -5.45% | [3] -2.55% | [4] -44.1% | [5] 2.8% | [6] 13.6%

O=C(OC1(c2ccccc2)OC(=O)c2ccccc21)c1ccccc1C(=O)c1ccccc1 (stereo unspecified)
inactive: [1] -6.65% | [2] 2.45% | [3] -12.1% | [4] 3.45% | [5] 3.4% | [6] -25.9%

From PubChem BioAssay (NCI)
